Where “and” joins values, the source holds several entries; their conditions need not be identical. Equal values may be shown once. Records with an inconclusive call do not appear. The source holds several records for some structures; these can differ, active in one and inactive in another. Calls of active or inactive are those of the source. Calls follow the shape of the dose curve; as a rule, active = well fitted inhibition curve with a large enough effect in the signal ratio in the repeat runs; inconclusive = weak or mixed curves, or effect the other way; inactive = flat fitted curve, though single readings scatter; the % refers to the signal ratio.
Test: qHTS assay for small molecule disruptors of the mitochondrial membrane potential (AID 720635)
Conditions: HepG2 mitochondrial membrane potential, Mito-MPS dye ratio; series mostly up to 83.2 µM; ratio activity, negative = MMP loss: at the top concentration
Description: U.S. Tox21 Program National Center for Advancing Translational Sciences [NCATS] NIH Chemical Genomics Center [NCGC] U.S. Environmental Protection Agency [EPA] National Institutes of Environmental Health Sciences [NIEHS] National Toxicology Program [NTP] U.S. Food and Drug Administration [FDA] Tox21 Assay Overview: Mitochondrial membrane potential (MMP), one of the parameters for mitochondrial function, is generated by mitochondrial electron transport chain that creates an electrochemical gradient by a series of redox reactions. This gradient drives the synthesis of ATP, a crucial molecule for various cellular processes. Measuring MMP in living cells is commonly used to assess the effect of chemicals on mitochondrial function. […] The dye accumulates in the mitochondria of healthy cells as aggregates, with red fluorescence. The mitochondrial potential collapses and the dye can no longer accumulate in the mitochondria and remains in the cytoplasm in monomers, with green fluorescence.
Tox21 Assay Protocol Summary: 2,000 HepG2 cells in 5 uL/well were dispensed into black, clear-bottom 1536-well plates using a Multidrop Combi (Thermo Scientific) dispenser. The assay plates were incubated overnight at 37C to allow cells to attach to the wells, followed by the transfer of 23 nL compound or DMSO vehicle by a pin tool (Kalypsys). The plates were incubated for 1 hr at 37C and 5% CO2, followed by the addition of 5 uL of 2X Mito-MPS dye (BD Biosciences) into each well using Flying Reagent Dispenser (Aurora Discovery) and then following 30 min incubation at 37C. Fluorescence intensity (490nm excitation and 535nm emission for monomers; and 540nm excitation and 590nm emissions for aggregates) was measured using an Envision plate reader.
% is scaled to controls: 0 for no effect and ±100 for the full control effect; potency is read from the fitted curve at half-maximal effect.

Row | SMILES | ratio activity, negative = MMP loss | Potency
1 | OCC1CC=CCC1 (stereo not given) | 15.7% (inactive) | –
2 | CC(C)CCCC(=O)O | 16.5% (inactive) | –
3 | Nc1nccs1 | -17.3% (inactive) | –
4 | CC1CN(c2cc3c(cc2F)c(=O)c(C(=O)O)cn3-c2ccc(F)cc2F)CCN1 (stereo not given) | 16.4% (inactive) | –
5 | COc1ccc(CCC(=O)c2c(O)cc(O[C@@H]3O[C@H](CO)[C@@H](O)[C@H](O)[C@H]3O[C@@H]3O[C@@H](C)[C@H](O)[C@@H](O)[C@H]3O)cc2O)cc1O | -12.9% (inactive) | –
6 | O=C(O)C(Cc1cc(I)c(O)c(I)c1)c1ccccc1 (stereo not given) | -11.4% (inactive) | –
7 | N#C/C(=C1\SCC(c2ccccc2Cl)S1)n1ccnc1 (stereo not given) | 14.3% (inactive) | –
8 | C[Si]1(C)O[Si](C)(C)O[Si](C)(C)O1 | 6.56% (inactive) | –
9 | C=CC(=O)NCOCC(C)C | 11.8% (inactive) | –
10 | Cc1c(C(=O)NN2CCCCC2)nn(-c2ccc(Cl)cc2Cl)c1-c1ccc(Cl)cc1 | – | 23.7 µM (active)
11 | Cc1nc2ccccc2s1 | 5.42% [at 95.3 µM] (inactive) | –
12 | c1ccc(COCc2ccccc2)cc1 | 14.7% [at 95.3 µM] (inactive) | –
13 | CC(=O)Nc1ccc(N)cc1 | 10.3% [at 95.3 µM] (inactive) | –
14 | Cc1ccc(S)cc1 | 16.8% (inactive) | –
15 | CC(C)CCCCCOC(=O)CCCCC(=O)OCCCCCC(C)C | 27.8% (inactive) | –
16 | CCN(CC)CCNC(=O)c1ccc(NC(C)=O)cc1 | 21.9% (inactive) | –
17 | CCOC(=O)/C=C/C(=O)O | -17.2% (inactive) | –
18 | O=C(O)Cc1ccc(-c2ccccc2)cc1 | 14.8% [at 39.1 µM] (inactive) | –
19 | CC(Cl)C(Cl)Cl (stereo not given) | 12.2% (inactive) | –
20 | CCCOCCOCCO | -14.4% (inactive) | –

Row | SMILES | ratio activity, negative = MMP loss | Potency
21 | O=C(CCCCCCC(=O)Nc1ccccc1)NO | – | inactive
22 | Nc1ccc(C(=O)OCCCOC(=O)c2ccc(N)cc2)cc1 | – | 27.3 µM (active)
23 | N#C[C@@H]1C[C@@H]2C[C@@H]2N1C(=O)[C@@H](N)C12CC3CC(CC(O)(C3)C1)C2 | 13.5% (inactive) | –
24 | Cc1cc(O)c(C(C)C)cc1Cl | – | inactive and 4.33 µM (active)
25 | Cc1cnc(C)c(C)n1 | 14.2% [at 95.3 µM] (inactive) | –
26 | O=C1OCCN1/N=C/c1ccc([N+](=O)[O-])o1 | -13.6% (inactive) | –
27 | CCCCCCCC/C=C\CCCCCCCC(=O)OC(CO)CO | -11.4% (inactive) | –
28 | CN1CCCN=C1/C=C/c1cccs1 | 7.9% (inactive) | –
29 | CC1=CC(=O)CC(C)(C)C1(O)/C=C/C(C)=C\C(=O)O (stereo not given) | -6.49% (inactive) | –
30 | COc1cc2[nH]c(=O)[nH]c(=O)c2cc1OC | 9.31% [at 39.1 µM] (inactive) | –
31 | Cc1nccn1-c1ccc(Sc2cccc(C3(C(N)=O)CCOCC3)c2)cc1 | -29.7% (inactive) | –
32 | CC(=O)CC(c1ccc([N+](=O)[O-])cc1)c1c(O)c2ccccc2oc1=O (stereo not given) | – | 7.17 µM (active)
33 | O=C(Nc1ccccc1)Nc1ccccc1 | – | 1.73 µM (active)
34 | C=C(C)C(=O)OCCOC(=O)CC(C)=O | 15.2% (inactive) | –
35 | C=CC(=C)CCCC(C)(C)OC(C)=O | -10.3% (inactive) | –
36 | CCCCC(CC)CNCC(CC)CCCC (stereo not given) | -4.71% (inactive) | –
37 | C=CCOC(=O)/C=C\C(=O)OCC=C | 20.7% [at 95.3 µM] (inactive) | –
38 | Nc1ccc(Cl)cc1[N+](=O)[O-] | – | 53.9 µM (active)
39 | OCCSc1ccccc1 | 6.4% (inactive) | –
40 | NCC1CCCC(CN)C1 (stereo not given) | 23.3% (inactive) | –

Reference: PubChem BioAssay (Tox21)
